Records with an inconclusive call do not appear. The source made the active and inactive calls. The calls were made as follows: active = hit-call score of the fitted dose curve at least 0.9, where 1 is the maximum; inconclusive = response in the unintended direction; inactive = score below 0.9.
What was measured:
[1] = biological target: Luciferin 4-monooxygenase (Photinus pyralis) (UniProt P08659); experiment: CCTE_Simmons_QuantiLum_inhib_2: CCTE's Firefly Luciferase Inhibition Assay, Simmons Lab (AID 2283767);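 as to AC50: potency for inhibitors that lower luciferase luminescence relative to DMSO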
Procedure, shortened: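 Eight-point titrations of each chemical, 5 nM–87.5 uM final in 0.5% DMSO, were run in three biological replicates against recombinant luciferase for 30 min at 37C. Bioluminescence signal loss, read on reagent injection, gave the inhibition endpoint.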

[2] = ACEA_AR_agonist_AUC_viability: ACEA Biosciences xCELLigence Real-Time Cell Analysis on Androgen Receptor Agonism for Viability (AID 2283775);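 as to AC50: viability read 80 hours after compound addition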
Procedure, shortened: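 Viability endpoint from xCELLigence impedance in 22Rv1 prostate cells at 80 h. Eight-point series, 100 uM maximum final.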

[3] = ACEA_AR_antagonist_AUC_viability: ACEA Biosciences xCELLigence Real-Time Cell Analysis on Androgen Receptor Antagonism for Viability (AID 2283776);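 also: 22Rv1 human prostate cancer cells growing on impedance electrode plates; area under impedance growth curve at 80 h after dosing as viability; hits lower the growth signal relative to DMSO meaning cytotoxicity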
Procedure, shortened: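 Impedance read-out (RT-CES): area under growth curve at 80 h post-dose, loss of signal scored vs DMSO baseline. 22Rv1 cells; 8-pt 1:4 series, top 100 uM final, ≤0.5% DMSO; biological duplicate.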

[4] = biological target: zebrafish Estrogen Receptor (ESR1), esr1 (gene 259252) (UniProt P57717); experiment: ATG_zfER1_XSP1: Attagene TRANS-FACTORIAL Multi-Species (XSP1) HepG2 Assay for zebrafish Estrogen Receptor (ESR1) (AID 2283772)
Procedure, shortened: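 HepG2 cells were transiently transfected with multiplexed GAL4-UAS reporter units driven by chimeric NR-GAL4 proteins, dosed for 24 h with 3 nM 6-alpha-fluorotestosterone present, and reporter mRNA quantified by RT-PCR and capillary electrophoresis versus DMSO.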

[5] = system: zebrafish Estrogen Receptor (ESR2B), gene 317733; experiment: ATG_zfER2b_XSP1: Attagene TRANS-FACTORIAL Multi-Species (XSP1) HepG2 Assay for zebrafish Estrogen Receptor (ESR2B) (AID 2283773)
Procedure, shortened: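 Human hepatoma HepG2, transiently transfected with multi-reporter units; exogenous zebrafish ESR2B-Gal4 activity measured. Exposure 24 h alongside 3 nM 6-alpha-fluorotestosterone to partly stimulate AR.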

[6] = system: frog Estrogen Receptor (ESR2), gene 100174814; experiment: ATG_frER2_XSP1: Attagene TRANS-FACTORIAL Multi-Species (XSP1) HepG2 Assay for frog Estrogen Receptor (ESR2) (AID 2283774)
Procedure, shortened: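 Multiplexed TRANS-format reporter assay in human hepatoma HepG2: chimeric nuclear receptor-Gal4 activity reported as mRNA induction at 24 h, detected by fluorescent RT-PCR products on capillary electrophoresis and fitted upward from DMSO baseline.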

[7] = system: frog Estrogen Receptor (ESR1), gene 398734; experiment: ATG_frER1_XSP1: Attagene TRANS-FACTORIAL Multi-Species (XSP1) HepG2 Assay for frog Estrogen Receptor (ESR1) (AID 2283777)
Procedure, shortened: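 After transient transfection and 24 h compound treatment, total RNA from HepG2 cells was reverse-transcribed, amplified, FAM-labeled and resolved by capillary electrophoresis. Signal increases were fitted against DMSO controls.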

[8] = system: zebrafish Estrogen Receptor (ESR2A), gene 317734; experiment: ATG_zfER2a_XSP1: Attagene TRANS-FACTORIAL Multi-Species (XSP1) HepG2 Assay for zebrafish Estrogen Receptor (ESR2A) (AID 2283778)
Procedure, shortened: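 Gain-of-signal reporter transcription readout from GAL4-UAS units in transiently transfected HepG2 cells, 24 h exposure, 3 nM 6-alpha-fluorotestosterone co-present. Detection by RT-PCR with capillary electrophoresis fluorescence.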

[9] = STM_H9_OrnCyssISnorm_ratio: Stemina devTOX quickPredict H9 human embryonic stem cell (hESC)-based Assay for Ornithine (ORN):Cystine (CYSS) Ratio (AID 2283714)
Procedure, shortened: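 H9 hESC, 72h, q24h re-dose; last-day media → acetonitrile deproteinization → UPLC-HRMS. ORN:CYSS ratio from isotope-normalized EIC areas, vs 0.1% DMSO; MTX references on each plate.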

[10] = Tanguay_ZF_120hpf_ActivityScore_legacy: (Legacy) Oregon State University Tanguay Lab 120 Hour Post-fertilization zebrafish Assay Score for Activity (AID 2283742)
Procedure, shortened: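 In this whole-embryo screen, dechorionated zebrafish were exposed from 6 hpf until 120 hpf at 28C under a 0.64% DMSO vehicle. Developmental malformations and death were recorded by brightfield microscopy as binary endpoints.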

Chain of Luciferin 4-monooxygenase (Photinus pyralis) (P08659 whole entry, looked up): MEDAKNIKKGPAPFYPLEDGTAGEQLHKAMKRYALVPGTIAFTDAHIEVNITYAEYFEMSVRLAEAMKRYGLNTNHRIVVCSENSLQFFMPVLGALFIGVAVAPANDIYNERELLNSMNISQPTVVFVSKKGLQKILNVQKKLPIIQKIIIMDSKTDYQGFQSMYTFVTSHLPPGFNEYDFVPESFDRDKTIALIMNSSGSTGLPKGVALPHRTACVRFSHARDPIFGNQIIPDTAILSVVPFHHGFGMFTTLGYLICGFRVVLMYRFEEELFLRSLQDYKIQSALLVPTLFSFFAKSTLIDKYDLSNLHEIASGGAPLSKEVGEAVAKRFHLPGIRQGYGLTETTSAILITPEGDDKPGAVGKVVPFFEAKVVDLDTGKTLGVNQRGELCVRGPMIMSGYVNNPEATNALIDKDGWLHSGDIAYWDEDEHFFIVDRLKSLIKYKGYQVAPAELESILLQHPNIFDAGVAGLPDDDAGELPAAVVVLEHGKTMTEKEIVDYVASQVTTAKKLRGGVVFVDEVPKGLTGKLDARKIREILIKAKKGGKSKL
Chain of zebrafish Estrogen Receptor (ESR1), esr1 (gene 259252) (P57717 whole entry, looked up, the tested form may be a part): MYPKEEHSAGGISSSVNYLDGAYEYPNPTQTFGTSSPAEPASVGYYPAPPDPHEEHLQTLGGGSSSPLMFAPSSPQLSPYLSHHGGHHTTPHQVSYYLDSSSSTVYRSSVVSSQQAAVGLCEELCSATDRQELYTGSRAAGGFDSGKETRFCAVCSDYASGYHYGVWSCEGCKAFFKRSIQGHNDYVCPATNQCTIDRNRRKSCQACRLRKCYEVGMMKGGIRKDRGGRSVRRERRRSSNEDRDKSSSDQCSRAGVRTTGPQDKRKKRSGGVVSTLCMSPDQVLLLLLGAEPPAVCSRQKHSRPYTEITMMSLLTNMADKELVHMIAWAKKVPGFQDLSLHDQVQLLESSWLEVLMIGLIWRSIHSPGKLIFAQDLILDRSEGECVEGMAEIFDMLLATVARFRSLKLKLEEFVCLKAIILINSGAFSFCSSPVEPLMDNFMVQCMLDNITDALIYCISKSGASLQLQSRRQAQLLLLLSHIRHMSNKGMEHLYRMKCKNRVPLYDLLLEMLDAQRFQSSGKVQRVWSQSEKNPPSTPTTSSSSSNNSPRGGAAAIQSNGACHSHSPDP

Which results are given for `CCCCCCCCC=CCCCCCCCC1=NCCN1CCO`?
outcome [1]: inactive; outcome [2]: inactive; outcome [3]: inactive

Which AC50 [1] does the source give for `CN(C)c1cccc(O)c1` here?
Its AC50 is 40.6 µM (active).

And the outcome [3]?
The outcome was “inactive”.

With `O=C1OC[C@H](Cc2cccc(O)c2)[C@H]1Cc1cccc(O)c1` as the compound, how does the outcome [1] read?
Its outcome is “inactive”.

What about the AC50 [3] of the same compound?
Its AC50 is 8.21 µM (active).

For `COc1ccc(N=Nc2cc(C)c(N=Nc3ccc(S(=O)(=O)O)cc3)cc2OC)cc1`, which AC50 [1] is on record?
Its AC50 is 53.8 µM (active).

For `CC(C)NCC(O)COc1ccc(CC(N)=O)cc1` (stereo not given), which outcome [1] is on record?
Its outcome is “inactive”.

And the outcome [2]?
The outcome was “inactive”.

With `C=C1CC[C@H](O)C/C1=C/C=C1\CCC[C@]2(C)[C@@H]([C@H](C)/C=C/[C@H](C)C(C)C)CC[C@@H]12` as the compound, how does the outcome [1] read?
Its outcome is “inactive”.

What about the outcome [2] of the same compound?
Its outcome is “inactive”.

With `CCCCCC(C=O)=Cc1ccccc1` as the compound, how does the outcome [1] read?
Its outcome is “inactive”.

What does the source list for `CCCCCCCCc1ccc(S(=O)(=O)O)cc1`?
outcome [1]: inactive; outcome [2]: inactive; outcome [3]: inactive

For `CC(C)CCCCCCCCCCCCCCC(=O)O`, which outcome [1] is on record?
The outcome was “inactive”.

And the outcome [2]?
Its outcome is “inactive”.

And the outcome [3]?
The outcome was “inactive”.

With `[O-]n1ccccc1=S.[O-]n1ccccc1=S.[Zn+2]` as the compound, how does the outcome [1] read?
Its outcome is “inactive”.

And the AC50 [2]?
The AC50 was 11.8 µM (active).

What about the AC50 [3] of the same compound?
Its AC50 is 22.9 µM (active).

Which results are given for `CC(CN=Cc1ccccc1O)N=Cc1ccccc1O` (stereo not given)?
outcome [1]: inactive; AC50 [2]: 6.64 µM (active); AC50 [3]: 4.63 µM (active)

With `COc1ccccc1N=Nc1c(S(=O)(=O)O)cc2cc(S(=O)(=O)O)cc(NC(C)=O)c2c1O` as the compound, how does the AC50 [1] read?
The AC50 was 13.8 µM (active).

And the outcome [2]?
Its outcome is “inactive”.

And the outcome [3]?
Its outcome is “inactive”.

With `Cc1cc(C)nc(NS(=O)(=O)c2ccc(N)cc2)n1` as the compound, how does the outcome [1] read?
Its outcome is “inactive”.

Which results are given for `Cc1cc(S(=O)(=O)O)ccc1N=Nc1c(O)ccc2ccccc12`?
AC50 [1]: 27.8 µM (active); outcome [2]: inactive

For `O=C(O)c1ccc(O)cc1`, which outcome [1] is on record?
Its outcome is “inactive”.

What about the outcome [2] of the same compound?
Its outcome is “inactive”.

And the outcome [3]?
Its outcome is “inactive”.

With `CCCCC(CC)COC(=O)c1ccc(O)cc1` (stereo not given) as the compound, how does the outcome [1] read?
Its outcome is “inactive”.

And the outcome [4]?
Its outcome is “inactive”.

What about the AC50 [5] of the same compound?
Its AC50 is 3.67 µM (active).

And the AC50 [6]?
Its AC50 is 0.86 µM (active).

What about the outcome [2] of the same compound?
The outcome was “inactive”.

What about the AC50 [7] of the same compound?
The AC50 was 1.91 µM (active).

What about the AC50 [8] of the same compound?
The AC50 was 1.41 µM (active).

Which results are given for `CCc1ccc(O)cc1`?
outcome [1]: inactive; outcome [2]: inactive; outcome [3]: inactive

For `CSCCC=O`, which outcome [1] is on record?
The outcome was “inactive”.

For `CCOc1ccccc1O`, which outcome [1] is on record?
The outcome was “inactive”.

And the outcome [2]?
The outcome was “inactive”.

What does the source list for `CCc1cc(Cc2cc(CC)cc(C(C)(C)C)c2O)c(O)c(C(C)(C)C)c1`?
outcome [1]: inactive; AC50 [2]: 24.3 µM (active); AC50 [3]: 22.9 µM (active)

Which outcome [1] does the source give for `CCc1cc(C(C)(C)C)c(O)c(C(C)(C)C)c1` here?
Its outcome is “inactive”.

What about the outcome [2] of the same compound?
The outcome was “inactive”.

And the outcome [3]?
Its outcome is “inactive”.

What does the source list for `Cc1ccc(S(=O)(=O)Oc2ccc(N=Nc3ccc(-c4ccc(N=Nc5c(O)ccc6cc(S(=O)(=O)O)cc(S(=O)(=O)O)c56)c(C)c4)cc3C)cc2)cc1`?
AC50 [1]: 17.4 µM (active); AC50 [2]: 7.03 µM (active); AC50 [3]: 2.55 µM (active)

Which results are given for `CCOC(=O)c1ccc(N)cc1`?
outcome [1]: inactive; outcome [2]: inactive; outcome [3]: inactive

With `Oc1ccc2cc(SSc3ccc4cc(O)ccc4c3)ccc2c1` as the compound, how does the outcome [1] read?
Its outcome is “inactive”.

Which outcome [1] does the source give for `CCOc1ccc(N=Nc2ccc(C=Cc3ccc(N=Nc4ccc(OCC)cc4)cc3S(=O)(=O)O)c(S(=O)(=O)O)c2)cc1` here?
The outcome was “inactive”.

For `O=C(O)CCCCCCCCC(=O)O`, which outcome [1] is on record?
The outcome was “inactive”.

And the AC50 [2]?
The AC50 was 2.76 µM (active).

What about the AC50 [3] of the same compound?
The AC50 was 2.07 µM (active).

For `O=C(Nc1ccc2c(O)c(N=Nc3ccc(N=Nc4ccc(S(=O)(=O)O)cc4)cc3)c(S(=O)(=O)O)cc2c1)c1ccccc1`, which AC50 [1] is on record?
The AC50 was 20.7 µM (active).

What about the outcome [2] of the same compound?
Its outcome is “inactive”.

Which results are given for `CS(=O)(=O)OCCCCOS(C)(=O)=O`?
AC50 [9]: 31.2 µM (active); outcome [10]: inactive; outcome [1]: inactive; outcome [2]: inactive; outcome [3]: inactive

For `O=c1c(O)c(-c2ccc(O)cc2)oc2cc(O)cc(O)c12`, which AC50 [1] is on record?
The AC50 was 34.3 µM (active).

What about the outcome [2] of the same compound?
The outcome was “inactive”.

And the AC50 [3]?
Its AC50 is 4.77 µM (active).

For `C=CC(C)(O)CCC=C(C)C` (stereo not given), which outcome [9] is on record?
Its outcome is “inactive”.

Which AC50 [9] does the source give for `O=C1c2ccccc2C(=O)c2c(O)ccc(O)c21` here?
Its AC50 is 10 µM (active).

Which outcome [2] does the source give for `CC(C=O)Cc1ccc(C(C)(C)C)cc1` (stereo not given) here?
The outcome was “inactive”.

And the outcome [3]?
The outcome was “inactive”.

Which outcome [2] does the source give for `OC[C@H]1O[C@@H]2O[C@H]3[C@H](O)[C@@H](O)[C@@H](O[C@H]4[C@H](O)[C@@H](O)[C@@H](O[C@H]5[C@H](O)[C@@H](O)[C@@H](O[C@H]6[C@H](O)[C@@H](O)[C@@H](O[C@H]7[C@H](O)[C@@H](O)[C@@H](O[C@H]8[C@H](O)[C@@H](O)[C@@H](O[C@H]9[C@H](O)[C@@H](O)[C@@H](O[C@H]1[C@H](O)[C@H]2O)O[C@@H]9CO)O[C@@H]8CO)O[C@@H]7CO)O[C@@H]6CO)O[C@@H]5CO)O[C@@H]4CO)O[C@@H]3CO` here?
Its outcome is “inactive”.

And the outcome [3]?
Its outcome is “inactive”.

Which outcome [2] does the source give for `CCOC(=O)C1OC1c1ccccc1` (stereo not given) here?
The outcome was “inactive”.

What about the outcome [3] of the same compound?
The outcome was “inactive”.

Which results are given for `C=CC(=O)OCCCC`?
outcome [2]: inactive; outcome [3]: inactive

With `CCC1(C)NC(=O)NC1=O` (stereo not given) as the compound, how does the outcome [2] read?
Its outcome is “inactive”.

What about the outcome [3] of the same compound?
Its outcome is “inactive”.

For `CCCCCCCC(=O)OCC(O)CO` (stereo not given), which outcome [2] is on record?
Its outcome is “inactive”.

And the outcome [3]?
Its outcome is “inactive”.

For `CCCCCCC(CO)CCCC` (stereo not given), which outcome [2] is on record?
Its outcome is “inactive”.

And the outcome [3]?
Its outcome is “inactive”.

Source: PubChem BioAssay (EPA / NIEHS)
